# High-throughput results (PubChem BioAssay)
# Compounds with a hit are over-represented: about 21% of the library has one in this group of screens.
# Sm TGR inh – blocks Schistosoma mansoni thioredoxin glutathione reductase; Q962Y6; purified TGR, DTNB reduction, TNB absorbance 405 nm; Potency, µM (titrated, usually from 114 µM), for the others: top-dose activity change, negative = inhibition, most hits filed as inhibitors; AID 485364; 360,000 tested, 3% active; further: potency means the concentration at half of the fitted maximal effect; on the % scale 0 is the no-effect control and ±100 the full control effect; nearly all actives have a fitted effect of over 60% in size
#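 TGR 20 nM + NADPH 100 uM (dispensed conc.), cpd preinc 15 min RT; start with NADPH (500 uM addition) then DTNB (15 mM addition). Kinetic TNB absorbance, 405 nm filter. Four-parameter Hill fit across titration.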
# Shiga inhibitor – Shiga toxin inhibition; Vero cells, Shiga toxin protein synthesis inhibition reporter; inhibition, % at 38.7 µM; 290,000 tested, 9.2% active; AID 2315; in the data active means inhibition mostly above about 28%, no sharp cut-off; inactive means mostly below about 43%; further: 0% is about no effect
# Pf growth 48h – P. falciparum growth inhibition at 48 hours (one generation). P. falciparum luciferase growth in erythrocytes, 48 h. Potency, µM (top dose mostly 28.7 µM), for inactives: top-dose activity change, negative = inhibition, hits mostly inhibitors. 310,000 tested, 5.9% active. AID 504832; further: potency means the concentration at half of the fitted maximal effect; on the % scale 0 is the no-effect control and ±100 the full control effect
#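 Cell-based growth assay: transgenic P. falciparum expressing firefly luciferase, cultured in red cells within RPMI 1640 containing 0.5% w/v Albumax, 24 mM bicarbonate and gentamycin. A drop in luciferase activity indicates inhibition.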
# NS1 function inh – inhibitors of influenza NS1 protein function; Potency, µM (titrated, usually from 46.1 µM), for inactives: at the highest dose activity, positive = more growth; 270,000 tested, 0.4% active; AID 2326; calls by dose curve; further: potency means the concentration at half of the fitted maximal effect; actives are rising curves; nearly all actives have a fitted effect of over 50% in size
#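 Recovery from NS1-induced slow growth read by OD600 in budding yeast switched to galactose assay medium (pH 6.0, -URA) at 1:100 dilution. Compound 23 nl per well; the matching strain lacking NS1 serves as control.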
# Pf growth 96h – P. falciparum growth inhibition at 96 hour, primary screen for plastid delayed-death inhibitors; P. falciparum luciferase reporter growth, 96 h; Potency, µM (titrated, usually from 28.7 µM), for inactives: top-dose activity change, negative = inhibition, actives largely listed as inhibitors; 320,000 tested, 6.9% active; AID 504834; further: potency means the concentration at half of the fitted maximal effect; on the % scale 0 is the no-effect control and ±100 the full control effect
#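 P. falciparum expressing integrated firefly luciferase, in erythrocytes at 2% hematocrit, 0.05% parasitemia, incubated with compounds 96 h at 37 C, 5% CO2. Growth inhibition read as loss of luminescence; two-generation exposure targets delayed-death apicoplast inhibitors.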
# CHX counter – affects cycloheximide protein synthesis inhibition readout, counter-screen | AID 2314 | max response, % | 300,000 tested, 12% active | cell reporter, cycloheximide protein synthesis inhibition counterscreen; in the data active means max response mostly above about 13%, no sharp cut-off; inactive means mostly below about 14%; further: read at 38.3 µM for the half of the compounds with a filed dose; 0% is about no effect
# Starred values were filed as active, the others as inactive; i = inactive; ? = inconclusive; . = no result shown; ! = not active in a repeat; [ ] = remark or other dose. Unless noted, the call rests on the fitted dose curve; in most records, active means well fitted curve in the direction sought with a large enough effect; inconclusive means small, poorly fitted or top-dose-only effect, or another doubt; inactive means no such curve, though single readings can be large; an effect the other way counts as inactive or inconclusive.
SMILES,Sm TGR inh,Shiga inhibitor,Pf growth 48h,NS1 function inh,Pf growth 96h,CHX counter
CCCCOc1ccc(-c2nc(=S)[nH][nH]2)cc1,-10%,-3,.,1%,12µM*,-2
O=C(Nc1ccc(C(=O)O)cc1)/C(=C\c1ccco1)NC(=O)c1ccccc1,.,28,-8%,2%,9.3µM*,-1
COc1cc(Cl)c(C)cc1NC(=O)C1CCN(c2nc3ccccc3n3cccc23)CC1,-17%,.,.,.,.,.
CN(C)CCCN(Cc1cc2cc3c(cc2[nH]c1=O)OCO3)C(=S)NCc1ccco1,-5%,20,1%,-1%,24%,-3
Cc1cc(NC(=O)COC(=O)C2COc3ccccc3O2)no1 (stereo unspecified),1%,7,38%,-8%,10µM*,1
O=C(/C=C/c1ccc2c(c1)OCO2)Nc1cccnc1,1%,91*,440%,.,-19%,36*
C/C(=N\Nc1nc2c(s1)CCCC2)c1ccc(Cl)cc1,-32%,116*,?,-55%,?,83*
COc1ccc(C2C(C(=O)c3ccccc3)N3c4ccccc4C=CC3C2[N+](=O)[O-])cc1 (stereo unspecified),40µM*,24,?,8%,9.3µM*,22*
Cc1cc(C(=O)N/N=C/c2cccc(OC(=O)c3ccco3)c2)n[nH]1,-9%,34,27%,7%,?,46*
CCN(CC)S(=O)(=O)c1ccc(/C=C/C(=O)Nc2ccc(F)cc2F)cc1,-5%,64*,?,-8%,6.6µM*,32*
CCCCC(=O)Nc1ccc2c(c1)nc1n2CCOC1,8%,89*,73%,1%,23%[5.75 µM],20*
O=S(=O)(c1ccccc1)N1CCN(C(=S)NCc2ccccc2)CC1,-1%,-12,2.6µM*,.,2.1µM*,2
COc1ccc(OCC(=O)Nc2ccc(N3CCN(C(=O)c4ccccc4)CC3)c(Cl)c2)cc1,-8%,-2,8.3µM*,-25%,-78%,9
Cc1ccc(C(=O)CSc2nc3ccccc3o2)cc1,5%,50,.,-2%,?,26*
CN(CCCN1CCOCC1)Cc1cn(C)nc1-c1ccccc1F,-24%,-8,0%,-2%,5.9µM*,-2
CC(C)CCNC(=O)C(=O)Nc1ccccc1,2%,162*,i,.,-14%,45*
O=C(O)C(Cc1ccc2c(c1)oc1ccccc12)NCP(=O)(O)O (stereo unspecified),.,-13,.,.,.,10
CCc1ccc(NC(=O)CSc2nnc(CNC(=O)c3ccc(OC)cc3)o2)cc1,-9%,-1,-2%,14%,?,16
CCOCCCNC(=O)c1ccc(OC)c(OC2CCN(C(C)C)CC2)c1,3%,6,13%,28%,15µM*,4
C[C@H](CCC(=O)O)[C@H]1CC[C@H]2[C@@H]3[C@H](O)C[C@@H]4C[C@H](O)CC[C@]4(C)[C@H]3C[C@H](O)[C@]12C,-2%,-8,9.3µM*!,7%,12µM*!,-3
COc1cc(/C=N/NC(=O)c2csc3c2CCCC3)ccc1OCCN1CCOCC1,0%,26,2%,-5%,?,26*
COC(C[C@@H](O)C[C@H](O)[C@@H](C)OCc1ccccc1)OC,0%,2,45%,-1%,79%,-4
NS(=O)(=O)c1ccc(NC(=S)NC2CCCC2)cc1,-32%,14,1%,7%,4%,-3
CN(c1ccccc1)S(=O)(=O)c1ccc(NC(=O)c2cccs2)cc1,4%,3,?,0%,-6%,2
CC(C)(C)c1ccc(C(=O)NCC(=O)N2CCCCCC2)cc1,5%,72,0%,14%,-3%,2
COc1ccc(C(=O)Nc2ccccc2-c2nc3ccccc3s2)cc1OC,1%,.,.,.,.,.
Cc1ccc(CNS(=O)(=O)c2ccccc2[N+](=O)[O-])cc1,-2%,55,37%,0%,224%,29*
COc1ccc(S(=O)(=O)N2CCC(c3nc4ccccc4s3)CC2)cc1OC,1%,.,.,.,.,.
Cc1ccccc1NC(=O)Cn1c(=O)n(CCC(=O)N2CCc3ccccc3C2)c(=O)c2ccccc21,-1%,.,.,.,.,.
CC1CCCCC12NC(=O)N(CC(=O)Nc1ccc(N3CCCCC3)cc1)C2=O (stereo unspecified),3%,.,43%,.,48%,.
